High-throughput results (PubChem)
Compounds with a hit are over-represented: about 2.9% of the library has one in this group of screens.
PAFAH1B3 FP inh = PAFAH1B3 enzyme inhibitors, primary screen, biochemical, fluorescence polarization, human. Platelet-activating factor acetylhydrolase IB subunit alpha1 (Homo sapiens), Q15102. recombinant PAFAH1B3, FP-rhodamine probe. inhibition, % at 3.39 µM. 340,000 compounds, 0.28% hits. AID 492972, 2010;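 active = inhibition above the screen-wide average of all tested compounds plus 3 SD, cut at about 25% in these data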;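 note: 0% = enzyme with DMSO only and 100% = wells lacking PAFAH1B3 protein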
PME-1 primary = PME-1 inhibitors via competitive probe labeling, primary screen, biochemical, fluorescence polarization, FP-Rh probe, HTS | Protein phosphatase methylesterase 1 (Homo sapiens), Q9Y570 | recombinant PME-1 | inhibition, % at 5.9 µM | 320,000 compounds, 0.53% hits | AID 2130, 2009;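 active = inhibition above the campaign mean of all compounds plus 3 SD, cut at about 26% in these data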;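 note: competitive labeling of PME-1 active site by serine hydrolase directed probe; 0% = PME-1 with DMSO and 100% = wells lacking PME-1 enzyme; inhibitors block probe labeling so polarization falls and inhibition rises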
PAFAH1B2 FP inh = PAFAH1B2 enzyme inhibitors, primary screen, biochemical, fluorescence polarization, human. Platelet-activating factor acetylhydrolase IB subunit alpha2 (Homo sapiens), P68402. recombinant PAFAH1B2, FP-rhodamine activity probe. inhibition, % at 3.39 µM. 340,000 compounds, 1.2% hits;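 active = inhibition above the mean of all tested compounds plus 3 SD, cut at about 24% in these data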;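 note: 0% = enzyme with DMSO and 100% = wells lacking PAFAH1B2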
Target sequence (P68402 whole entry, looked up): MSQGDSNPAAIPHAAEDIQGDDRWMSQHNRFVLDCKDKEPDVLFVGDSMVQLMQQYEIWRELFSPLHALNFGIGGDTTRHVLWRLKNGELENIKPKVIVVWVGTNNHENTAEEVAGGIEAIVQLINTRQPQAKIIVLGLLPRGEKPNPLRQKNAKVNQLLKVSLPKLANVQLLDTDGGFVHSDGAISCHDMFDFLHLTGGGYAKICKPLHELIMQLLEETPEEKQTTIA
PAFAH2 inh = PAFAH2 enzyme inhibitors, primary screen, biochemical, fluorescence polarization, human. 340,000 compounds, 0.99% hits. inhibition, % at 3.39 µM. Platelet-activating factor acetylhydrolase 2, cytoplasmic (Homo sapiens), Q99487. AID 492956, 2010. recombinant PAFAH2, FP-rhodamine activity probe;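 active = inhibition above the mean over all tested compounds plus 3 SD, cut at about 30% in these data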;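 note: inhibitors block probe labeling of enzyme so polarization drops; 0% = enzyme with DMSO and 100% = wells lacking PAFAH2 protein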
pPAFAH FP inh = pPAFAH enzyme inhibitors, primary screen, biochemical, fluorescence polarization, human; inhibition, % at 3.39 µM; AID 463082, 2010; 330,000 compounds, 1.5% hits; recombinant pPAFAH, FP-rhodamine probe fluorescence polarization;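 active = inhibition above the mean inhibition across the screen plus 3 SD, cut at about 25% in these data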;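 note: inhibitors block binding of the rhodamine activity-based probe so polarization drops; 0% = enzyme with DMSO and 100% = wells lacking pPAFAH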
Target sequence (Q13093 whole entry, looked up): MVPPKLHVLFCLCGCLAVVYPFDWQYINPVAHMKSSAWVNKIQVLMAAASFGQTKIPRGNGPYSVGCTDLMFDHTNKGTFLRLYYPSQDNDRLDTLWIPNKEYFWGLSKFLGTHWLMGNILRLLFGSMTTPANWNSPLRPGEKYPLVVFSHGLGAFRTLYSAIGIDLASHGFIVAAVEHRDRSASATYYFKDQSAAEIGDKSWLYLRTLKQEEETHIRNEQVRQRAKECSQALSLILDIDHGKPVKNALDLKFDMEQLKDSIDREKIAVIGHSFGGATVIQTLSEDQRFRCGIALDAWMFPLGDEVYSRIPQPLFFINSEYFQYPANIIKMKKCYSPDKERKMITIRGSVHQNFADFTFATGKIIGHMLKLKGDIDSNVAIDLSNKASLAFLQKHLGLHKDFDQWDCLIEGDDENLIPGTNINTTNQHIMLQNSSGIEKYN
Fam108B inh = mouse Fam108B serine hydrolase inhibitors, primary screen, counter-screen for RBBP9 inhibitor project, biochemical, fluorescence polarization; inhibition, % at 9.51 µM; 300,000 compounds, 0.33% hits; recombinant Fam108B, FP-Rh probe fluorescence polarization; AID 1947, 2009;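 active = inhibition above the screen mean inhibition plus 3 SD, computed separately per campaign, cut at about 18% in these data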;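 note: inhibitors lower polarization as less probe binds the enzyme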
pPAFAH FP conf = pPAFAH (PLA2G7) enzyme inhibitors, confirmation, biochemical, fluorescence polarization, human. shares compounds with pPAFAH FP inh. recombinant pPAFAH, FP-Rh probe fluorescence polarization. inhibition, % at 3.39 µM. 2,300 compounds, 72% hits;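 active = mean inhibition of the triplicate above the hit cutoff set for the earlier primary screen, cut at about 25% in these data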;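 note: 0% = enzyme with DMSO and 100% = wells lacking pPAFAH enzyme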
The depositor's hits bear a star; · = no result given.

SMILES	PAFAH1B3 FP inh	PME-1 primary	PAFAH1B2 FP inh	PAFAH2 inh	pPAFAH FP inh	Fam108B inh	pPAFAH FP conf
O=C(COC(=O)CSc1ccc([N+](=O)[O-])cc1)NCCc1ccccc1	4.8	-0.7	18.2	1.8	5.9	2.9	·
N#C/C=C1/NC(=O)c2ccccc2S1	3.8	7.8	-1.9	-2.2	56.6*	-1.7	5.3
O=C(Nc1nc(-c2ccco2)c(-c2ccco2)s1)C1CC(=O)N(c2ccc3c(c2)OCCO3)C1 (stereo unspecified)	-2.0	3.6	4.2	21.2	46.9*	-0.6	41.2*
O=C1CC(c2ccc(O)c(O)c2)Oc2c1ccc(O)c2O (stereo unspecified)	18.7	-4.5	11.8	50.4*	59.6*	6.3	60.0*
Cc1noc(C)c1NC(=O)N(C)C[C@H]1Oc2ccc(NC(=O)C3CC3)cc2C(=O)N([C@H](C)CO)C[C@@H]1C	4.6	·	6.8	4.4	-1.2	·	·
Oc1ccc(C2C[C@H]3CC[C@@H]2C3)cc1O (stereo partly specified)	13.6	9.6	75.1*	7.0	51.8*	4.6	32.1*
CC(=O)Nc1ccc(S(=O)(=O)N2CCC3(CC2)OCCO3)cc1	6.6	2.4	6.3	-0.8	4.6	1.7	·
COc1ccc(CCNC(=O)Cc2ccc(NC3=NC4CS(=O)(=O)CC4S3)cc2)c(OC)c1 (stereo unspecified)	4.8	-3.6	4.3	2.8	36.4*	-1.0	0.6
COCCC(=O)N1CCC(Oc2ccc(C(=O)NCc3cccc(C)n3)cc2)CC1	-6.6	5.6	0.9	1.1	-6.7	1.4	·
c1ccc(CN2CCN(C(c3ccccc3)c3nnnn3Cc3ccccc3)CC2)cc1 (stereo unspecified)	1.8	1.3	14.9	14.0	5.6	0.6	·
CCOC(=O)C[C@H]1c2ccccc2S(=O)(=O)N1C1CC1	5.5	5.4	5.3	3.9	0.1	-4.3	·
CCN1CCC(CNCc2cn(-c3ccc(OC)cc3)nc2-c2ccccc2Cl)C1 (stereo unspecified)	6.0	-0.3	6.9	5.6	-0.1	-2.3	·
COc1cc2c(cc1OC)C(COc1cccc(C(F)(F)F)c1)NCC2 (stereo unspecified)	5.7	-9.6	0.2	-0.1	0.3	10.6	·
Cc1cccc(C)c1NC(=O)COC(=O)C1C2CC3OC(=O)C1C3C2 (stereo unspecified)	4.8	0.8	1.2	15.6	-2.2	-1.4	·
O=C(Nc1ccc(Br)c2ccccc12)c1ccc2ccccc2c1O	22.2	26.0	18.2	47.6*	35.9*	38.5*	51.5*
Cc1cccc(C)c1NC(=O)CNC(=O)C(C)NC(C)c1ccccc1Br (stereo unspecified)	9.6	-6.4	3.3	-1.7	-6.7	·	·
CCCNC(=O)c1ccc(N2CC3CC(C2)c2cccc(=O)n2C3)c(NC(=O)Nc2ccc(CC)cc2)c1 (stereo unspecified)	4.0	-4.0	-1.7	19.3	87.9*	0.2	92.0*
Nc1ccc2nc(-c3cccnc3)[nH]c2c1	6.3	3.5	-0.4	-3.9	39.5*	2.1	-0.1
CCN1CCN(CCCNC(=O)CCC(=O)N2CCOc3ccc(Cl)cc32)CC1	3.9	-4.7	6.4	-4.4	5.4	-1.6	·
N#Cc1c(SCC(=O)Nc2nc3ccc(Br)cc3s2)sc2c(O)cc(=O)[nH]c12	19.2	-8.8	11.6	17.4	51.2*	-6.4	41.7*
C[C@@H]1NS(=O)(=O)[C@H]2C[C@@H]3C=C[C@]2(O3)[C@H]1OC(=O)c1ccc(C(C)(C)C)cc1	-3.2	-3.5	4.3	4.9	0.8	·	·
CCOC1=C(C#N)CC2(CC1)c1ccccc1-c1ccccc12	7.4	·	3.1	2.8	·	·	·
Cc1cccc(C(=O)OC(C)C(=O)NCC2CCCCC2)c1O (stereo unspecified)	8.0	-1.1	2.8	6.6	6.2	·	·
Cc1ccc(NC(=O)C(C)OC(=O)CCC2CCCCC2)cc1 (stereo unspecified)	5.6	-2.5	7.3	2.9	42.9*	-2.0	8.3
CSc1ccc(COC(=O)c2cc([N+](=O)[O-])ccc2N2CCOCC2)cc1	0.2	6.1	8.2	1.2	40.3*	2.3	42.2*
SMILES	PAFAH1B3 FP inh	PME-1 primary	PAFAH1B2 FP inh	PAFAH2 inh	pPAFAH FP inh	Fam108B inh	pPAFAH FP conf
COc1cc(OC)c(OC)cc1/C=C1\Oc2cc(OCC(=O)N3Cc4ccccc4C[C@H]3C(=O)O)ccc2C1=O	5.8	-11.8	3.6	-10.0	37.2*	2.4	43.6*
Cc1nc(C)c(C(=O)OCC(=O)N(C)c2ccccc2)s1	5.0	·	4.3	6.6	·	·	·
CN1CCN(Cc2cc(=O)oc3cc4c(cc23)CCC4)CC1	2.3	-5.7	7.2	0.3	36.6*	-1.5	8.7
CS(=O)(=O)c1ccc(C(=O)OCC(=O)NCc2cccs2)cc1[N+](=O)[O-]	7.6	·	-2.9	37.7*	35.5*	·	7.3
Cc1ccc(CNC2=NCCCCC2)n1C	3.8	-1.2	1.1	4.1	53.3*	0.7	2.9
CC(=O)Nc1ccccc1NC(=O)C/C(C)=N/NC(=O)c1cccnc1	0.8	-0.1	0.8	-12.4	2.7	-1.4	·
CC(=O)Nc1ccc(S(=O)(=O)N2CCN(C(=O)N3CCOCC3)CC2)cc1	3.9	-2.9	0.1	10.2	1.4	-4.3	·
CCOc1ccc(NC(=O)CSc2nc3[nH]ncc3c(=O)n2-c2ccccc2OC)cc1	0.8	-5.5	-5.8	-2.3	40.5*	-6.3	19.9
CCCCCCC(=O)Nc1nc(C)c(-c2csc(Nc3cc(OC)ccc3OC)n2)s1	18.3	35.4*	10.8	16.4	47.2*	10.7	41.1*
COc1ccccc1-c1nnc(SCC(=O)Nc2ccc3[nH]c(=O)[nH]c3c2)n1N	-0.9	3.5	0.0	-1.6	0.5	-3.4	·
O=C(COC(=O)c1ccccc1)NCC1CCCO1 (stereo unspecified)	14.6	-4.0	0.1	17.4	1.7	4.3	·
CCc1ccc(OCC(=O)NNC(=S)NC(=O)C2CC2)c(Br)c1	3.6	·	0.7	-5.5	·	·	·
CCCC(C)c1nnc(NC(=O)COc2ccc3c(c2)OCO3)s1 (stereo unspecified)	5.0	-2.9	-14.2	-4.3	-4.4	-0.1	·
O=[N+]([O-])c1ccc(/C=N/Nc2nc(NCc3ccccc3)nc(N3CCOCC3)n2)cc1	0.1	-2.6	7.3	5.7	-0.9	-2.1	·
COc1ccc(N(Cc2cc3cccc(C)c3[nH]c2=O)S(=O)(=O)c2ccc(OC)cc2)cc1	7.5	1.0	4.6	5.4	65.8*	-3.5	2.4
COc1ccc(-n2c(C)c3c(OC)cccc(=O)c3c2C)cc1	3.0	13.0	5.0	12.8	21.1	1.1	·
